From PubChem BioAssay AID1578 (Sanford-Burnham Center for Chemical Genomics, 2009)
The whole screen tested about 290,000 compounds, of which about 3,000 (1%) were called active. No stated cut-off is given here; in the data, active means inhibition mostly above about 36% (no sharp cut-off); inactive means mostly below about 34%. Many of the other results were omitted from the sample, so actives are more common in it than they were.

Assay: NOD1 signaling inhibitors, primary screen, cell-based, luminescence, uHTS (AID 1578);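 further: HEK-293T reporter cells stimulated with the NOD1 agonist gamma-tri-DAP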
Conditions: NOD1-driven NF-kB luciferase reporter cells, at 4 µM, stronger effect = higher value

inhibition, active:
Cc1ccc(-c2nc(CS(=O)CC(=O)NC(C)CCc3ccccc3)c(C)o2)cc1 (configuration not stated) 41.4%
N#C/C(=C/c1ccc(Sc2nc3ccccc3[nH]2)o1)c1cccc(F)c1 76.3%
CCCN(CC(=O)Nc1ccc(C(N)=O)cc1)CC(=O)Nc1ccc(F)c(F)c1F 38.1%
CCN1CCS/C1=C\C=C\C1=[N+](CC)CCS1 53.8%
Cc1ccc(Cn2ccnc2SCC(=O)NC2CCCC2)cc1 51.4%
Cc1[nH][nH]c(=O)c1C(c1c(C)[nH][nH]c1=O)c1cn(Cc2ccccc2Cl)c2ccccc12 83.9%
CCCCCCCN(C(=O)CCl)c1cccc(C)c1 57.4%

inhibition, inactive:
O=S(=O)(Nc1ccc(N=Nc2ccc(O)c3ccccc23)cc1)c1ccccc1 13%
Cc1cccc2c(C(=O)O)c3c(nc12)CCCCC3 -22.2%
Cc1ccc(C(=O)N2CCOCC2)cc1S(=O)(=O)N1CCCCC1 -11.7%
Cc1cc(C(=O)COc2ccc3ccc(=O)oc3c2)c(C)n1Cc1cccs1 22.1%
O=C(O)c1cc(N/N=C/c2ccc3c(c2)OCO3)ccc1Cl -59.6%
Cc1ccc(-c2csc(Nc3ccc(C(=O)O)cc3)[n+]2Cc2ccccc2)cc1 17.8%
C/C(=N\NC(=O)COc1ccc(C(C)(C)C)cc1)c1ccc(-n2ccnc2)cc1 -48%
CC(NC(=O)OC1CCCCC1)N1C(=O)C2C3C=CC(C3)C2C1=O (configuration not stated) -1.3%
COc1ccc2nc(N3C(=O)CNC3=S)sc2c1 -9.5%
COc1ccc(Br)cc1CNC(=O)CN1C(=O)C(c2ccccc2)Oc2cccnc21 (configuration not stated) 18.1%
NS(=O)(=O)c1cccc(NC(=O)c2cc(=O)c3ccccc3o2)c1 -9.2%
O=[N+]([O-])c1ccc(/C=C/c2ccc3ccccc3n2)cc1 -12.9%
Cc1ccc(N/N=C(\C#N)C(=O)c2ccsc2)cc1 -5.4%
COc1c(Cl)cc(-c2noc(C)c2C(=O)NCCc2ccc(C)cc2)cc1Cl -10.2%
CCC(=O)c1ccc(OCC(=O)NC2(C#N)CCCCC2)cc1 -14.9%
CC(C)(C)CC(=O)Nc1cc(S(=O)(=O)N2CCCCCC2)ccc1Cl -3.6%
O=C(CCc1nc(-c2ccccc2)no1)NCc1ccco1 11%
Cc1ccc2oc(-c3ccc(NC(=O)c4cccnc4)cc3)nc2c1 -27.5%
N#C/C(=C(/O)COC(=O)c1ccc(C#N)cc1)c1nc2ccccc2s1 -35.4%
COc1ccc(-n2c(Cc3cccn3C)nnc2SCC(=O)Nc2cccc(C)c2C)cc1 33.3%
CN(CC(=O)Nc1ccccc1Cl)C1CCCCC1 -46.1%
CCO[C@H]1OC(C(=O)NC2CC2)=C[C@@H](c2ccc(C(F)(F)F)cc2)[C@@H]1CCCO 1.4%
CCOc1cc(C(=O)Nc2ccc3c(c2)OCO3)ccc1OC(F)F -17.4%
Cc1cccc(C)c1NC(=O)COn1nnc2ccc(C(F)(F)F)cc21 -17.2%
CCOC(=O)NC(=O)/C(C#N)=N\Nc1ccc(Cl)cc1 -37.5%
O=C(c1n[nH]c(=O)c2ccccc12)N1CCN(Cc2ccc3c(c2)OCO3)CC1 3.4%
Cc1ccc(S(=O)(=O)N(C)c2cc(S(=O)(=O)N3CCOCC3)c(C)cc2C)cc1 -26.1%
O=Cc1s/c(=N\S(=O)(=O)c2ccccc2)n(CCCCl)c1Cl 17.3%
N#CC(Cc1cccc(CC(C#N)(c2ccccc2)c2ccccc2)c1)(c1ccccc1)c1ccccc1 4.8%
CCC(C)(C)NC(=O)c1cc(S(=O)(=O)N2CCc3ccccc32)cn1C 14.8%
O=C(Nc1ccncc1)Nc1cccc(C(F)(F)F)c1 3.5%
O=C(C1CCN(c2ccc(N3CCOCC3)nn2)CC1)N1CCN(c2ccc(F)cc2)CC1 -18.2%
O=C(c1ccco1)N1CCN(c2ncnc3c2nnn3Cc2ccccc2Cl)CC1 11.1%
COc1ccc(CCNC(=O)C2CCN(S(=O)(=O)c3ccc(OC)cc3)CC2)cc1 17.9%
O=C(CN1C(=O)CC(c2ccccc2)Sc2ccccc21)NCC1CCCO1 (configuration not stated) -33.1%
CCn1ccnc1[C@@H]1C[C@H]2CN(c3ccccc3OC)C(=O)[C@]23CCCN13 -22.3%
CCOc1cc2nc(-c3ccc(OC)c(OC)c3)nc(N3CCOCC3)c2cc1OC -23.5%
COc1cc(/C=C2/C(=O)NN(c3ccc(F)cc3)C2=O)cc(Cl)c1O 12.2%
N=c1sccn1CC(=O)Nc1cccc(Oc2ccccc2)c1 16.7%
CC(Cl)C(=O)N1c2ccccc2CCc2ccccc21 (configuration not stated) 19.8%
COc1ccc(S(=O)(=O)NCc2ccccc2)cc1 9.2%
COC(=O)c1ccc(C(=O)OC)c(NC2=NS(=O)(=O)c3ccccc32)c1 -20.3%
CCCCCc1ccc(-c2ccc(/C=C/C(N)=O)cc2)nc1 -38.2%
Cc1ccc(CCNC(=O)CN(C)S(=O)(=O)c2ccc3c(c2)n(C)c(=O)c(=O)n3C)cc1 -2.1%
C=CCn1c(Sc2nnc(C)s2)nc2c1c(=O)[nH]c(=O)n2C -4.6%
Cc1noc(C)c1S(=O)(=O)N1CCCC(C(=O)c2cccc(OC(C)C)c2)C1 (configuration not stated) 4.9%
COCCNC(=O)/C(C#N)=C/C=C/c1ccccc1 -4.8%
O=C(COc1cccc(Cl)c1)Nc1nc(-c2ccc(S(=O)(=O)N3CCOCC3)cc2)cs1 53.1%
Cc1cc2cc(C)c(NCCNC(=O)c3ccccc3Cl)nc2cc1C -21.1%
COc1cccc(C(CNC(=O)C(c2ccccc2)c2ccccc2)N(C)C)c1 (configuration not stated) -20.7%
CC1=C(C(=O)N(C)C)C(c2cccc(Cl)c2)NC(=O)N1 (configuration not stated) -23.2%
CCc1ccccc1NCC(=O)Nc1ccc(Cl)c(C(F)(F)F)c1 -18.7%
COc1cccc(N(C(=O)c2sc(C)nc2C)C(C(=O)NCC2CCCO2)c2ccccc2)c1 (configuration not stated) -28.5%
CCCCN1C(C)=CC(=C2C(=O)c3ccccc3C2=O)C=C1C -16.5%
CN1CCN(C(=S)c2cn(Cc3ccccc3F)c3ccccc23)CC1 -13.6%
